# Assay results: the supplement of paper PMC8183993
# Values joined by “and” are separate entries in the source; they are usually repeats but may differ in a detail not shown here. Equal values may be shown once. Where a name gives a salt, the structure may show the parent alone. ± gives the standard deviation of the averaged measurements. Whole data set: some 3,200 compounds, median “nuclei count (viability) relative to DMSO” near 99, cut for the lowest 2% near 16. For the sample, the lowest values were picked, then their nearest neighbours and some compounds at random.
# System: U2OS
# Test: nuclei count (viability) relative to DMSO (% of DMSO); higher = more viable cells
# Details: 10 µM; 24 h
# Experimental: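 Primary image-based screen in U2OS cells: compounds at 10 uM for 24 h, then a 1 h o-propargyl-puromycin (OPP) pulse, click labelling, and high-throughput microscopy. Mean cytoplasmic OPP intensity and nuclei count were normalised to DMSO wells within each plate (DMSO = 100) and averaged over triplicate plates.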
row,SMILES,nuclei count
1,"C/C=C1\NC(=O)[C@H]2CSSCC/C=C/[C@H](CC(=O)N[C@H](C(C)C)C(=O)N2)OC(=O)[C@H](C(C)C)NC1=O [Romidepsin (FK228 ,depsipeptide)]",8.81
2,CC#CCOC(=O)C1=CCCN(C)C1 [Arecaidine but-2-ynyl ester tosylate],101
3,CNC(=O)c1cc(Oc2ccc(NC(=O)Nc3cc(C(C)(C)C)nn3-c3ccc4ncccc4c3)c(F)c2)ccn1 [DCC-2036 (Rebastinib)],70.1
4,O=C(/C=C/c1ccc2ccccc2n1)c1ccncc1,11.3
5,NC(=O)c1ccncc1 [Isonicotinamide],99.6
6,C=CC(=O)c1ccc2ccccc2c1,105
7,COC(=O)C1=C(C)NC(C)=C(C(=O)OCCSc2ccccc2)C1C (stereo not drawn),97.8
8,CCS(=O)(=O)N1CCC[C@@H]2CN3CCc4cc(OC)ccc4[C@@H]3C[C@@H]21,101
9,CC1=CC(=O)c2ccccc2C1=O [Menadione],54.1
10,O=C1c2ccccc2C(=O)c2c1ccc(O)c2O [Alizarin],89.7
11,CC[C@H](C)[C@H](N)C1=N[C@H](C(=O)N[C@@H](CC(C)C)C(=O)N[C@H](CCC(=O)[O-])C(=O)N[C@H](C(=O)N[C@H]2CCCCNC(=O)[C@H](CC(N)=O)NC(=O)[C@@H](CC(=O)[O-])NC(=O)[C@H](Cc3cnc[nH]3)NC(=O)[C@@H](Cc3ccccc3)NC(=O)[C@H]([C@@H](C)CC)NC(=O)[C@@H](CCCN)NC2=O)[C@@H](C)CC)CS1.[Zn+2] [Bacitracin zinc],109
12,CC(C)NCC(O)COc1ccc(COCCOC(C)C)cc1 (racemic) [(±)-Bisoprolol hemifumarate],102
13,N#C/C(=C\c1ccc(O)c(O)c1)C(=O)Nc1ccccc1,83.4
14,"C[C@H](NC(=O)/C(C#N)=C/c1ccc(O)c(O)c1)c1ccccc1 [Tyrphostin B44, (+) enantiomer]",93.4
15,CCC[C@H](NC(=O)/C(C#N)=C/c1cccc(Br)n1)c1ccccc1,5.45
16,C[C@H](NC(=O)/C(C#N)=C/c1cccc(Br)n1)c1ccccc1,7.49 ± 1.2
17,N#C/C(=C\c1ccc(O)c(O)c1)C(=O)NCc1ccccc1,102 and 98.5
18,CC(C)c1cccc(=O)c(O)c1 [Hinokitiol],87.3
19,CCC(C)[C@H](NS(=O)(=O)c1cccc2ccccc12)C(=O)N[C@H](C=O)Cc1c[nH]c2ccccc12 (stereo partly drawn),90.3
20,CNC(=O)CN(CCN(CCN(CC(=O)O)CC(=O)NC)CC(=O)O)CC(=O)O.O.[Gd] [Gadodiamide (Omniscan)],101
21,Cc1ccccc1C(=O)Nc1ccc(C(=O)N2CCCC(N(C)C)c3ccccc32)cc1 (stereo not drawn) [Mozavaptan],41.2
22,N[C@@H](CS(=O)O)C(=O)O [L-Cysteinesulfinic acid],102
23,CC1=NN(c2ccc(C)c(C)c2)C(=O)/C1=N\Nc1cccc(-c2cccc(C(=O)O)c2)c1O,98.3
24,C=CC(=O)Nc1cccc(Oc2nc(Nc3ccc(N4CCN(C)CC4)cc3)ncc2Cl)c1,6.24
25,C=CC(=O)Nc1cccc(Oc2nc(Nc3ccc(N4CCN(C)CC4)cc3OC)ncc2Cl)c1,107
26,C=CC(=O)Nc1cccc(Nc2nc(Nc3ccc(Oc4ccnc(C(=O)NC)c4)cc3)ncc2F)c1,63.4
27,CCC(=O)Nc1cccc(Oc2nc(Nc3ccc(N4CCN(C)CC4)cc3OC)ncc2Cl)c1,94.6

row,SMILES,nuclei count
1,C=CC(=O)Nc1ccc2ncnc(Nc3cccc(Br)c3)c2c1,79.2 ± 4.8
2,C=CC(=O)Nc1cccc(Sc2nc(Nc3ccc(N4CCN(C)CC4)cc3)ncc2Cl)c1,13.6
3,NC1CCN(c2cccc(Cl)n2)CC1,103
4,COC(=O)C1=C(C)NC(C)=C(C(=O)NCCCN2CCC(c3ccccc3)(c3ccccc3)CC2)C1c1ccc([N+](=O)[O-])cc1 (stereo not drawn),55.1
5,O=C(O)CCc1ccc(NCc2cccc(Oc3ccccc3)c2)cc1,90.2
6,COC(C)(C)CCCC(C)C/C=C/C(C)=C/C(=O)O (stereo not drawn) [Methoprene acid],105
7,COc1ccc(CN2C(=O)C(=O)c3cc(OC(F)(F)F)ccc32)cc1,17.3
8,O=C1Nc2ccc([N+](=O)[O-])cc2C1=O [5-Nitroisatin],99
9,CS(=O)(=O)Nc1ccc([N+](=O)[O-])cc1Oc1ccccc1 [Nimesulide],103 ± 6.9
10,O=[N+]([O-])c1ccc2c(c1)S(=O)(=O)C=C2 [Stattic],14.1
11,CCCC[P+](CCCC)(CCCC)Cc1ccc(NC(=O)C(Cc2ccc3ccccc3c2)NC(=NC2CCCCC2)NC2CCCCC2)cc1 (stereo not drawn),94.1
12,CC(C)C[C@H](NC(=O)[C@@H](O)[C@H](N)Cc1ccccc1)C(=O)O [Bestatin],94.4
13,CC(C)C[C@H](NC(=O)[C@H](Cc1ccccc1)NC(=O)c1cnccn1)B(O)O [Bortezomib (Velcade)],7.65
14,Nc1nc(NCCc2ccc(O)cc2)nc2nc(-c3ccco3)nn12,114
15,CCCOc1ccn2c(C(C)=O)cc(-c3ccccc3S(C)(=O)=O)c2c1,96.4
16,Cc1cc(=O)n(C)c2cc(N3C(=O)CC[C@H](NS(=O)(=O)CC(C)C)[C@H]3c3ccc(Cl)cc3)ccc12,104
17,COCCCN1CCC(NC(=O)c2cc(Cl)c(N)c3c2OCC3)CC1 [Prucalopride],103
18,O=C1NCCN1c1ncc([N+](=O)[O-])s1 [Niridazole],90.4
19,O=c1[nH]nc(Sc2ncc([N+](=O)[O-])s2)n1-c1ccc2c(c1)OCCO2,6.42 ± 2.8
20,O=c1nc2ccccc2c2n1CC(CN1CCN(c3ccccc3)CC1)N2 (stereo not drawn),100
21,COc1cc2c(cc1OC)CN(CCc1ccc(NC(=O)c3cc(OC)c(OC)cc3NC(=O)c3cnc4ccccc4c3)cc1)CC2 [Tariquidar],96.8
22,"CCCCC/C=C/C=C1/C(=O)C=C[C@@H]1C/C=C\CCCC(=O)O [15-Deoxy-D12,14-prostaglandin J2]",85.6
23,O=C(Nc1ccccc1-c1cn2c(CN3CCNCC3)csc2n1)c1cnc2ccccc2n1,12.2
24,O=[N+]([O-])c1cccc2c(Br)[nH]nc12 [3-Bromo-7-nitroindazole],102
25,CCC(=O)OCN1C(=O)C=CC1=O,109
26,CN(CCOc1ccc(-c2ccc3c(c2)OCO3)cc1C(C)(C)C)CC(=O)O,98
